Data on 2 compounds can be found in PubChem BioAssay AID540255 (Broad Institute, 2011).

This assay is described as follows: inhibitors of control reporter signal in H4 cells – cell-based, plate reader, dry powder samples, counter-screen for prion reporter project, dose response (AID 540255). The settings on record: H4 neuroglioma control reporter; series mostly up to 5 µM. (A counterscreen serves to expose hits that act by an unwanted route or on another target.)

Measured potencies and affinities stand elsewhere. Records with an inconclusive call do not appear. The source made the active and inactive calls. No rule for the calls is given here.

As to `Cc1cccc(C(=O)O/N=C(\N)c2ccccn2)c1`, the outcome was inactive.
Under `COc1ccc(N=CC2=C(O)c3ccccc3C2=O)c(OC)c1` stands “inactive”.
